Assay results taken from PubChem BioAssay AID449764 (Southern Research Specialized Biocontainment Screening …, 2010).
Out of some 2,300 compounds screened, about 1,700 (74%) were called active. The set was probably picked from earlier hits. Some of the results follow. Entries with a potency or affinity are not part of this list. Unmarked numbers belong to inactive results. The rule behind the calls is not given here.

assay: Mycobacterium tuberculosis H37Rv growth inhibition, no glycerol, confirmatory dose response (AID 449764); details: series mostly up to 100 µM; inhibition: at the top concentration;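 note: growth read after 7 days of incubation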

| SMILES | inhibition |
| --- | --- |
| C/C(=N\NC(=O)CC(C)C)c1c(C(F)(F)F)[nH]n(-c2nc3ccccc3s2)c1=O | 10.1% |
| Oc1cccc(-c2nc3ccccc3s2)c1 | 5.57% |
| Cc1ccc(NC(=O)CNCc2cccs2)cc1Br | 7.81% |
| COC(=O)c1ccc(N/C(C)=C/C(=O)c2ccc(C)o2)cc1 | -5.59% |
| O=C(c1cccc([N+](=O)[O-])c1)N1CCN(c2ccc(N3CCOCC3)nn2)CC1 | -4% |
| S=c1[nH]c2ccc3ccccc3c2[nH]1 | 2.34% |
| Oc1ccccc1C=NC1=NN(c2cccc(C(F)(F)F)c2)CC1 | 9.07% |
| CCCCCCc1ccc(N2C[C@H](C)[C@@H](CC(=O)NCc3ccccc3)C2=O)cc1 | 4.93% |
| O=Cc1ccc(-c2ccc(Cl)cc2Cl)[nH]1 | 1.82% |
| O=C(Nc1ccc(-c2noc(CCc3ccccc3)n2)cc1)c1cccnc1 | 15.6% |
| CNC(=O)c1csc(-c2ccc(Cl)cc2)n1 | -10.9% |
| CN1C(=O)c2cccc3c(Br)ccc(c23)C1=O | 12.8% |
| O=C(C1CC(=O)N(c2ccc3c(c2)OCCO3)C1)N1CCN(c2cccc(C(F)(F)F)c2)CC1 (stereo unspecified) | -5.7% |
| CO/N=C\CC(=O)Nc1ccc(Oc2ccccc2)cc1 | -1.66% |
| COc1ccc(-c2cc(C(=O)N(C)CC(=O)Nc3cccc(F)c3)c3ccccc3n2)cc1 | -7.46% |
| CCc1ccc(NC(=O)c2ccc(C3SCC(=O)N3CCc3ccccc3)cc2)cc1 (stereo unspecified) | 18.5% |

| SMILES | inhibition |
| --- | --- |
| COc1cc(/C=N/N2CCOCC2)ccc1OCc1ccc(Cl)cc1 | 7.51% |
| CC(C)OC(=O)c1ccc(N)cc1 | 0.17% |
| CC(=O)Oc1ccc2occ(C(=O)c3cccs3)c2c1 | -6.49% |
| CCCC1CCC(C(=O)Nn2c(C)nc3ccccc3c2=O)CC1 (stereo unspecified) | -9.95% |
| CCOC(=O)c1cc(CC)sc1NC(=O)c1cc(OCC)c(OCC)c(OCC)c1 | 0.67% |
| Nc1nc2ccccc2n1/N=C/c1ccc(Br)cc1 | -0.83% |
| CCOc1cc(C2NN=C(c3ccc(C)cc3)S2)ccc1O (stereo unspecified) | 9.69% |
| CC(=O)c1ccc(NC(=O)COC(=O)c2c3c(nc4ccccc24)/C(=C\c2cccs2)CCC3)cc1 | 4.09% |
| CC(/C=C/C=C/c1ccccc1)=N\NC(=O)c1cccnc1 | -10.2% |
| CCNc1nc(NCC)n2c(SC(C(=O)Nc3cc(C)ccc3C)c3ccccc3)nnc2n1 (stereo unspecified) | -4.86% |
| Cc1ccc(-c2cn3cccnc3n2)cc1NC(=O)c1ccc(Br)o1 | 2.75% |
| Clc1nc2c(-c3ccccc3)nnn2c2ccccc12 | 1.59% |
| CCCCc1ccc(NC(=O)CSC2=NN3CCCC(=O)N=C3S2)cc1 | 16% |
| COc1ccccc1/C=C/C1=NC(=C\C=C/c2ccccc2)/C(=O)O1 | 1.32% |
| Cc1ccc(-c2nnc(C)c(N3CCCC3)n2)cc1 | 21.2% |
